Among all 330,000 compounds or so, about 300 (0.091%) were called active. About 4% were inconclusive and are not listed. Calls come from the whole dose curve; as a rule, active = well fitted inhibition curve with a large enough effect; inconclusive = small, poorly fitted or top-dose-only effect, or effect the other way, or another doubt; inactive = no such curve, though single readings can be large or run the other way. The entries come from a sample that favours actives as a whole.
molecular target: Lysosomal acid glucosylceramidase (Homo sapiens) (UniProt P04062); assay: qHTS Assay for Inhibitors and Activators of N370S glucocerebrosidase as a Potential Chaperone Treatment of Gaucher Disease; conditions: N370S GC spleen homogenate, 4MU-glucoside fluorescence; series mostly up to 59.4 µM; activity change, negative = inhibition: at the top concentration;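 for activity change, negative = inhibition: 0% = full enzyme activity and -100% = no enzyme basal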
Potency is the fitted concentration of half-maximal effect.

Row | Structure (SMILES) | activity change, negative = inhibition | Potency
1 | O=C(CCNC(=O)c1ccc([N+](=O)[O-])cc1)NC1CCCCC1 | -0.406% (inactive) | –
2 | O=NO | inactive | –
3 | CCOCCOC(=O)C(C)Oc1ccc(Oc2ncc(C(F)(F)F)cc2Cl)cc1 (stereo not drawn) | -1.23% (inactive) | –
4 | CNC(=O)C1CC(=O)N(c2ccc(OCC(=O)Nc3ccccc3C)cc2)C1 (stereo not drawn) | -0.727% (inactive) | –
5 | Oc1ccc(N=Cc2c(O)ccc3ccccc23)cc1 | – | 12.6 µM (active)
6 | C=C1/C(=C\C=C2\CCCC3(C)C2CCC3C(C)/C=C/C(O)C2CC2)CC(O)CC1O (stereo not drawn) | -4.51% (inactive) | –
7 | CC(C)(C)c1ccc(S(=O)(=O)N2CCN(C(=O)c3ccc4c(c3)C(=O)N(Cc3ccncc3)C4=O)CC2)cc1 | -4.23% (inactive) | –
8 | CCCN1CCC(=O)N(C(CSc2ccc(C)cc2)Cc2ccccc2)CC1 (stereo not drawn) | -17.3% (inactive) | –
9 | COc1ccc(C2C(C#N)=C(/N=C/N3CCOCC3)OC3=C2C(=O)CC(C)(C)C3)cc1OC (stereo not drawn) | 12.4% (inactive) | –
10 | CC1CC[C@@]23CCC4(C)[C@@]5(C)CCC6C(C)(C)C(O)CC[C@@]6(C)C5C=C[C@@]4(OC2=O)C3C1C (stereo partly drawn) | 17% (inactive) | –
11 | COc1ccc(C2/C=C\CN(Cc3ccco3)C(C)C(=O)N2Cc2ccc(F)cc2)cc1 (stereo not drawn) | -4.54% (inactive) | –
12 | Cc1ccc(/C(=C/CN2CCCC2)c2ccccn2)cc1 | inactive | –
13 | C[C@]12CC[C@@H]3C(=CCc4cc(O)ccc43)[C@@H]1CCC2=O | 5.36% [at 21.6 µM] (inactive) | –
14 | CCOC(=O)C1=C(C)NC2=C(C(=O)CC(C)(C)C2)C1c1ccsc1 (stereo not drawn) | 0.443% (inactive) | –
15 | Cc1nc(-c2ccc(F)cc2)c(CC(=O)N(C)CC(=O)Nc2c(C)cccc2C)s1 | -17.5% (inactive) | –
16 | CCN(CC)S(=O)(=O)c1ccc(CNC(=O)CN2C(=O)NC3(CCc4ccccc43)C2=O)cc1 (stereo not drawn) | 1.57% (inactive) | –
17 | O=C1CC(=O)Nc2cc(S(=O)(=O)N3CCN(c4cccc(C(F)(F)F)c4)CC3)ccc2N1 | – | 14.1 µM (active)
18 | O=C(COC(=O)c1ccccc1Cl)NC1CCCCCCC1 | 1.18% (inactive) | –
19 | CN1CCN(c2ccc(NC(=O)c3cc(Cl)c4c(c3)OCCO4)cc2)CC1 | -1.3% (inactive) | –
20 | C=C(C)C(=O)c1ccc(F)cc1 | 5.76% (inactive) | –

Row | Structure (SMILES) | activity change, negative = inhibition | Potency
21 | C=CCOC(=O)C(=C)C | -1.86% (inactive) | –
22 | COC(=O)N1C(/C=C/C=C/c2ccc(OC)cc2)=Cc2ccccc2C1CC(C)=O (stereo not drawn) | -10.4% [at 12.8 µM] (inactive) | –
23 | CCCC(Cl)CCCC(Cl)CCC(Cl)CCC(Cl)CCC(Cl)CCCC(Cl)CCC (stereo not drawn) | -0.806% (inactive) | –
24 | Cc1ccc(SCC(CC(C)C)N2CCN(CCc3ccccc3)CCC2=O)cc1 (stereo not drawn) | -11.1% (inactive) | –
25 | CCN(CC)CCCCn1c(-c2ccccc2)nc2c(N3CCOCC3)nc(C)nc21 | -6.36% (inactive) | –
26 | CC(=O)OCCC(C)C | 0.964% (inactive) | –
27 | CC1CCN(C(=O)COC(=O)CCC(=O)c2cccs2)CC1 | -8.17% (inactive) | –
28 | CC(C)=CCC[C@]1(C)[C@@H](CC=C(C)C)C[C@@]2(CC=C(C)C)C(=O)[C@]1(C(=O)C(C)C)C(=O)C(CC=C(C)C)=C2O | -4.71% (inactive) | –
29 | COc1cc(C(c2c(NC(=O)c3ccco3)sc(C)c2C)N2CCOCC2)cc(OC)c1OC (stereo not drawn) | -2.37% (inactive) | –
30 | COc1cccc([C@H]2Oc3ccc(OC)cc3/C(=N\OCC[C@@H]3C=C[C@H](OC(C)=O)[C@H](COC(C)=O)O3)[C@@H]2O)c1 | 10.4% [at 12.8 µM] (inactive) | –
31 | Cc1cc(C)cc(C#CC2C=CC(Oc3ccc(C4CCCC4)cc3)C(CO)O2)c1 (stereo not drawn) | 7.35% [at 12.8 µM] (inactive) | –
32 | Cc1cc(C)c(C#N)c(SCC(=O)N(CC(C)C)C2CCS(=O)(=O)C2)n1 (stereo not drawn) | -3.33% (inactive) | –
33 | Cc1cccc(N2CCN(S(=O)(=O)c3ccc(-c4cc(C)no4)s3)CC2C)c1 (stereo not drawn) | -0.877% (inactive) | –
34 | Cc1cccc(N2CCN(C(=O)c3cccc(S(=O)(=O)N4CCc5ccccc5C4)c3)CC2C)c1 (stereo not drawn) | -25.4% (inactive) | –
35 | O=C1C2C(c3ccccc3)CC=CC2C(c2ccoc2)N1Cc1ccccc1 (stereo not drawn) | 1.22% (inactive) | –
36 | Cc1cc(C)cc(NC(=O)C(c2ccccc2)N2CCN(CC(=O)N3CCCC3)CC2)c1 (stereo not drawn) | -10.5% (inactive) | –
37 | FC(F)(F)c1ccccc1-c1cc(NCc2ccccc2)ncn1 | -15.5% (inactive) | –
38 | CCCCC/C=C\C/C=C\C/C=C\CCCCC(=O)NCC(=O)O | -1.79% (inactive) | –
39 | COc1ccc(-c2nc3c(c4c2C[C@H](c2ccccc2)OC4)CN(C(=O)C2CC2)CC3)c(C)c1 | -14.3% [at 12.8 µM] (inactive) | –
40 | COc1ccccc1CNS(=O)(=O)c1cc(C(=O)NCc2ccccn2)c(Cl)cc1Cl | -9.28% (inactive) | –

Row | Structure (SMILES) | activity change, negative = inhibition | Potency
41 | CCOC(=O)[C@]1(C(/C=C/c2ccco2)NC(=O)OC)CCCC1=O (stereo partly drawn) | 2.17% [at 12.8 µM] (inactive) | –
42 | CCN(C(=O)COC(=O)CCOc1cccc(C)c1)c1c(N)n(Cc2ccccc2)c(=O)[nH]c1=O | -8.31% (inactive) | –
43 | OC[C@H]1O[C@@H](n2cnc3c(NC4CCCC4)ncnc32)[C@H](O)[C@H]1O | 1.48% (inactive) | –
44 | CCOC(OCC)OCC | -6.68% (inactive) | –
45 | Cc1cc2nc3c(=O)[nH]c(=O)nc-3n(C[C@H](O)[C@H](O)[C@H](O)CO)c2cc1C | 2.13% (inactive) | –
46 | Cc1cc(C)n2nc(C(=O)Nc3cccc(S(=O)(=O)N4CCOCC4)c3)nc2n1 | 2.72% (inactive) | –
47 | O=C(CN1CCN(C2CCS(=O)(=O)C2)CC1)N1N=C(c2ccc(Cl)cc2)CC1c1ccco1 (stereo not drawn) | -0.578% (inactive) | –
48 | O=C(CN1CCCCC1)NC(=O)Nc1ccccc1F | -13.3% (inactive) | –
49 | Cn1c(N)c(C(=O)COC(=O)c2cc(C(F)(F)F)nc3c(C(F)(F)F)cccc23)c(=O)n(C)c1=O | -1.81% (inactive) | –
50 | Cc1cc(N(C)C)nc(Cl)n1 | 0.258% (inactive) | –
51 | COC(=O)[C@@]1(C)C=C[C@@H](Cc2ccccc2)N1C(C)=O | -6.27% (inactive) | –
52 | Cc1ccc(C(=O)NCCN2CCOCC2)cc1C | 0.992% (inactive) | –
53 | COCCNc1nc(-c2ccccc2)nc2c1oc1ccccc12 | 26.2% (inactive) | –
54 | CCCCCCN(C(=O)CCCCCN1C(=O)NC(c2ccc(C(F)(F)F)cc2)C(C(=O)OCc2ccccc2)=C1C)C(C(=O)NCCCC)c1ccc(OCC(=O)OC)c(C(=O)OC)c1 (stereo not drawn) | 5.32% (inactive) | –
55 | O=C(Nc1cccc(C(=O)NC2CC2)c1)c1ccc(F)c(S(=O)(=O)N2CCOCC2)c1 | -12% (inactive) | –
56 | CN(C)CCCNC(=S)NCc1ccc(Cl)cc1 | -7.45% (inactive) | –
57 | COc1ccc(C2CC(O)(c3ccccc3)Oc3cc(C)cc(C)c32)cc1 (stereo not drawn) | 3.66% (inactive) | –
58 | Cc1cc(C(C)(C)C)n2nc(C)c(-c3ccccc3)c2n1 | -12.5% (inactive) | –

From PubChem BioAssay AID2101 (National Center for Advancing Translational Sciences (NCATS), 2009)
